# Rows were chosen to be rich in hits. Some 1.6% of all compounds tested hit in one or more screens of this group.
# KCNQ2 pot: potentiators of rat KCNQ2 potassium channel; O88943; CHO-K1 KCNQ2, FluxOR thallium flux fluorescence; active compounds read high; B-score at 10 µM; actives 0.54% (n = 310,000); AID 2239;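 active means fluorescence ratio B-score at least 3 SD of library B-scores, with initial fluorescence B-score within 3 of them, cut at about 5.3 in these data; same plate scores as AID 2156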;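 further: B-score of peak minus minimum over baseline fluorescence ratio after K+ and Tl+ stimulus; positive B-score means potentiation of KCNQ2 with more thallium influx and brighter signal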
# KCNQ2 block: blocks the rat KCNQ2 potassium channel; CHO-K1 KCNQ2, FluxOR thallium flux, 20 min; active compounds read low; B-score at 10 µM; actives 1.1% (n = 310,000);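 active means fluorescence ratio B-score at most minus 3 library SDs, with starting brightness B-score within 2 library SDs, cut at about -5.5 in these data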
# Kir21 conf inh: confirmation of mouse Kir2.1 potassium channel inhibitors. Tl flux remaining, % of negative control (active compounds read low), % at 10 µM. actives 41% (n = 2,300). Kir2.1-expressing cells, FluxOR thallium flux fluorescence; active compounds read low. shares compounds with KCNQ2 pot;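 active means Primary-screen hit whose thallium flux fell at least 3 control SD below untreated wells in both duplicates, with normal baseline fluorescence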
# Target sequence (P35561 whole entry, looked up): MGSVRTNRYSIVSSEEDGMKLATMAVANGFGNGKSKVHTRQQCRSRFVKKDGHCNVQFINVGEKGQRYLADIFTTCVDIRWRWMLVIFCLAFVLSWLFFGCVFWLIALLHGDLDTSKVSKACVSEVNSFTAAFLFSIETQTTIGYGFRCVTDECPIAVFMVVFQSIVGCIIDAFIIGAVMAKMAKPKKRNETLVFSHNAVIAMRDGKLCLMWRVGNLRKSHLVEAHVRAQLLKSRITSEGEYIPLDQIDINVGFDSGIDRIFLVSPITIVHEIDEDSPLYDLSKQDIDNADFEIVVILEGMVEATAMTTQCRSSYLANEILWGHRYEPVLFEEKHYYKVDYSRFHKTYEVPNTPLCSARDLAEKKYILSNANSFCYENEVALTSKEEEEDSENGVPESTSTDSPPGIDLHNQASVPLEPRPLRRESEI
# HEK293 ctr: counter-screen for Kir2.1 inhibitors: effect in parental HEK293 cells; FluxOR signal as % of negative control (100 = no effect), % at 10 µM; shares compounds with KCNQ2 pot; actives 19% (n = 2,300); FluxOR thallium flux fluorescence; 0% = unstimulated blank wells;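 active means dye signal at least 3 control SD above or below untreated wells in both duplicates, raw fluorescence within 3, either direction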;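 further: percent is based on the flux ratio of peak minus minimum fluorescence over baseline F0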
# Hits are given with their value; . = inactive; / = no result given.
SMILES,KCNQ2 pot,KCNQ2 block,Kir21 conf inh,HEK293 ctr
OC(CN1CCOCC1)c1csc2ccccc12 (centres undefined),/,.,/,/
CC(NCc1ccc(Cl)c(Cl)c1)C(O)c1ccccc1 (centres undefined),/,.,/,/
COc1ccc2ccccc2c1CNCCc1ccccc1,/,.,38.0%,.
C[C@]12CCC(=O)CC1CCC1C2CC[C@]2(C)C(OC(=O)CCC(=O)O)CCC12 (some centres undefined),.,.,/,/
COc1ccc(-n2c(/C=C/c3ccc(O)cc3)nc3ccccc3c2=O)cc1,/,.,/,/
Cc1cc(C)n(-c2ccc(NN=C(C#N)C#N)cc2)n1,/,.,/,/
COc1ccc(CN2CCCC(C(=O)c3ccc(Cl)cc3)C2)c(O)c1 (centres undefined),/,.,67.5%,.
Cc1[nH]c2ccc(OC(F)(F)F)cc2c1CCNCc1cccc([N+](=O)[O-])c1,/,.,/,/
COc1ccccc1-n1c(O)c(/C=N/NC(=S)Nc2ccccc2)c(=O)[nH]c1=S,.,.,/,/
Cc1ccc2[nH]c(C)c(CCNCc3ccco3)c2c1,.,.,/,/
CN/C=C(/Cl)P(=O)(OC(C)C)OC(C)C,.,.,/,/
CCCCCCC(Cl)(Cn1ccnc1)c1ccccc1 (centres undefined),/,.,/,/

# High-throughput results (PubChem)
